# Reference: PubChem BioAssay AID1159580 (chemical genetic matrix, 2015)
# Hit rate of the full screen: of about 5,500 compounds, about 2,000 (36%) were called active. Roughly 18% stayed inconclusive and do not appear here. The list shows a part of the results. A number with no mark means an inactive call. Cut-off read from the data, not from the text of the source: active = normalized growth mostly below about 0.91 (no sharp cut-off); inconclusive = no clear call, values can overlap the other calls; inactive = mostly above about 0.92.
# Test: chemical genetic growth profiling, strain panel (AID 1159580);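 note: tested at 20 µM; growth read once vehicle control cultures reached saturation at 30 °C; 1 = growth at the plate median or of vehicle wells; lower values mean less growth of the strain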
# Settings: growth OD
smiles,measurement,setting,value
CCCCCCCCCCCC[C@H](C(=O)O)[C@@H](C)C(=O)O,normalized growth,"S. cerevisiae deletion strains, locus YJR075W, strain HOC1, active compounds read low",1.07
same,normalized growth,"S. cerevisiae deletion strains, locus YKL009W, strain mrt4, active compounds read low",0.946
same,normalized growth,"S. cerevisiae deletion strains, locus YKL068W, active compounds read low",0.996
same,normalized growth,"S. cerevisiae deletion strains, locus YKL085W, strain MDH1 (second series), active compounds read low",0.975
same,normalized growth,"S. cerevisiae deletion strains, locus YKL085W, strain MDH1, active compounds read low",0.975
same,normalized growth,"S. cerevisiae deletion strains, locus YKL160W, strain elf1, active compounds read low",1
same,normalized growth,"S. cerevisiae deletion strains, locus YKL190W, strain CNB1, active compounds read low",0.99
same,normalized growth,"S. cerevisiae deletion strains, locus YKR001C, strain vps1, active compounds read low",0.982
same,normalized growth,"S. cerevisiae deletion strains, locus YKR026C, strain gcn3, active compounds read low",0.965
same,normalized growth,"S. cerevisiae deletion strains, locus YKR091W, strain srl3, active compounds read low",0.974
same,normalized growth,"S. cerevisiae deletion strains, locus YLL001W, strain dnm1, active compounds read low",1.01
same,normalized growth,"S. cerevisiae deletion strains, locus YLL026W, active compounds read low",0.987
same,normalized growth,"S. cerevisiae deletion strains, locus YLL041C, strain sdh2, active compounds read low",0.973
same,normalized growth,"S. cerevisiae deletion strains, locus YLR027C, strain aat2, active compounds read low",0.992
same,normalized growth,"S. cerevisiae deletion strains, locus YLR039C, strain RIC1, active compounds read low",1.04
same,normalized growth,"S. cerevisiae deletion strains, locus YLR058C, strain SHM2, active compounds read low",0.994
same,normalized growth,"S. cerevisiae deletion strains, locus YLR102C, strain apc9, active compounds read low",1.01
same,normalized growth,"S. cerevisiae deletion strains, locus YLR113W, strain HOG1, active compounds read low",0.903
same,normalized growth,"S. cerevisiae deletion strains, locus YLR221C, strain rsa3, active compounds read low",1
same,normalized growth,"S. cerevisiae deletion strains, locus YLR258W, strain gsy2, active compounds read low",0.979
same,normalized growth,"S. cerevisiae deletion strains, locus YLR262C, strain YPT6 (second series), active compounds read low",0.934
same,normalized growth,"S. cerevisiae deletion strains, locus YLR262C, strain YPT6, active compounds read low",1.12
same,normalized growth,"S. cerevisiae deletion strains, locus YLR268W, strain sec22, active compounds read low",1.02
same,normalized growth,"S. cerevisiae deletion strains, locus YLR320W, strain mms22, active compounds read low",1.01
same,normalized growth,"S. cerevisiae deletion strains, locus YLR330W, strain CHS5, active compounds read low",0.986
same,normalized growth,"S. cerevisiae deletion strains, locus YLR342W, strain FKS1 (second series), active compounds read low",1.02
same,normalized growth,"S. cerevisiae deletion strains, locus YLR342W, strain FKS1, active compounds read low",0.986
same,normalized growth,"S. cerevisiae deletion strains, locus YLR357W, strain rsc2, active compounds read low",0.994
same,normalized growth,"S. cerevisiae deletion strains, locus YLR370C, strain arc18, active compounds read low",0.975
same,normalized growth,"S. cerevisiae deletion strains, locus YLR371W, strain rom2, active compounds read low",1.01
same,normalized growth,"S. cerevisiae deletion strains, locus YLR384C, strain iki3, active compounds read low",0.974
same,normalized growth,"S. cerevisiae deletion strains, locus YLR418C, strain cdc73, active compounds read low",1.02
same,normalized growth,"S. cerevisiae deletion strains, locus YML016C, strain PPZ1, active compounds read low",0.982
same,normalized growth,"S. cerevisiae deletion strains, locus YML032C, strain rad52, active compounds read low",1.01
same,normalized growth,"S. cerevisiae deletion strains, locus YML120C, strain ndi1, active compounds read low",0.991
same,normalized growth,"S. cerevisiae deletion strains, locus YML124C, strain tub3, active compounds read low",0.998
same,normalized growth,"S. cerevisiae deletion strains, locus YMR058W, strain fet3, active compounds read low",0.998
same,normalized growth,"S. cerevisiae deletion strains, locus YMR078C, strain ctf18, active compounds read low",0.995
same,normalized growth,"S. cerevisiae deletion strains, locus YMR125W, strain sto1, active compounds read low",0.98
same,normalized growth,"S. cerevisiae deletion strains, locus YMR129W, active compounds read low",0.971
same,normalized growth,"S. cerevisiae deletion strains, locus YMR205C, strain PFK2, active compounds read low",1
same,normalized growth,"S. cerevisiae deletion strains, locus YMR223W, strain ubp8, active compounds read low",1.03
same,normalized growth,"S. cerevisiae deletion strains, locus YMR231W, strain pep5, active compounds read low",0.927 (active)
same,normalized growth,"S. cerevisiae deletion strains, locus YMR263W, strain SAP30, active compounds read low",0.996
same,normalized growth,"S. cerevisiae deletion strains, locus YMR307W, strain GAS1, active compounds read low",1.06
same,normalized growth,"S. cerevisiae deletion strains, locus YNL067W, strain RPL9B, active compounds read low",1.01
same,normalized growth,"S. cerevisiae deletion strains, locus YNL071W, strain lat1, active compounds read low",0.968
same,normalized growth,"S. cerevisiae deletion strains, locus YNL128W, strain TEP1, active compounds read low",1.01
same,normalized growth,"S. cerevisiae deletion strains, locus YNL153C, strain GIM3, active compounds read low",0.994
same,normalized growth,"S. cerevisiae deletion strains, locus YNL183C, strain NPR1, active compounds read low",0.91
same,normalized growth,"S. cerevisiae deletion strains, locus YNL209W, strain ssb2, active compounds read low",0.995
same,normalized growth,"S. cerevisiae deletion strains, locus YNL233W, strain BNI4, active compounds read low",1
same,normalized growth,"S. cerevisiae deletion strains, locus YNL248C, strain rpa49, active compounds read low",1
same,normalized growth,"S. cerevisiae deletion strains, locus YNL250W, strain rad50, active compounds read low",1.02
same,normalized growth,"S. cerevisiae deletion strains, locus YNL271C, strain bni1, active compounds read low",1.01
same,normalized growth,"S. cerevisiae deletion strains, locus YNL298W, strain CLA4, active compounds read low",0.972
same,normalized growth,"S. cerevisiae deletion strains, locus YNL307C, strain MCK1, active compounds read low",1.01
same,normalized growth,"S. cerevisiae deletion strains, locus YNL322C, strain KRE1 (second series), active compounds read low",0.968
same,normalized growth,"S. cerevisiae deletion strains, locus YNL322C, strain KRE1, active compounds read low",0.989
same,normalized growth,"S. cerevisiae deletion strains, locus YNR049C, strain mso1, active compounds read low",0.979
same,normalized growth,"S. cerevisiae deletion strains, locus YNR052C, strain pop2, active compounds read low",1.02
same,normalized growth,"S. cerevisiae deletion strains, locus YOL006C, strain TOP1, active compounds read low",1.04
same,normalized growth,"S. cerevisiae deletion strains, locus YOL012C, strain htz1",1.2
same,normalized growth,"S. cerevisiae deletion strains, locus YOL147C, strain pex11, active compounds read low",0.997
same,normalized growth,"S. cerevisiae deletion strains, locus YOR001W, strain rrp6, active compounds read low",0.984
same,normalized growth,"S. cerevisiae deletion strains, locus YOR061W, strain CKA2, active compounds read low",0.994
same,normalized growth,"S. cerevisiae deletion strains, locus YOR069W, strain VPS5, active compounds read low",0.989
same,normalized growth,"S. cerevisiae deletion strains, locus YOR070C, strain gyp1, active compounds read low",0.987
same,normalized growth,"S. cerevisiae deletion strains, locus YOR080W, strain dia2, active compounds read low",0.962
same,normalized growth,"S. cerevisiae deletion strains, locus YOR083W, strain WHI5, active compounds read low",1.01
same,normalized growth,"S. cerevisiae deletion strains, locus YOR106W, strain vam3, active compounds read low",1.02
same,normalized growth,"S. cerevisiae deletion strains, locus YOR136W, strain idh2, active compounds read low",1.03
same,normalized growth,"S. cerevisiae deletion strains, locus YOR144C, strain elg1, active compounds read low",1
same,normalized growth,"S. cerevisiae deletion strains, locus YOR184W, strain ser1, active compounds read low",1.04
same,normalized growth,"S. cerevisiae deletion strains, locus YOR231W, strain MKK1, active compounds read low",0.963
same,normalized growth,"S. cerevisiae deletion strains, locus YOR265W, strain rbl2, active compounds read low",0.985
same,normalized growth,"S. cerevisiae deletion strains, locus YOR270C, strain vph1, active compounds read low",1.02
same,normalized growth,"S. cerevisiae deletion strains, locus YOR290C, strain snf2, active compounds read low",1
same,normalized growth,"S. cerevisiae deletion strains, locus YOR316C, strain cot1, active compounds read low",1.01
same,normalized growth,"S. cerevisiae deletion strains, locus YPL051W, strain arl3, active compounds read low",0.983
same,normalized growth,"S. cerevisiae deletion strains, locus YPL055C, strain LGE1, active compounds read low",1.03
same,normalized growth,"S. cerevisiae deletion strains, locus YPL078C, strain atp4, active compounds read low",0.971
same,normalized growth,"S. cerevisiae deletion strains, locus YPL106C, strain sse1, active compounds read low",0.952
same,normalized growth,"S. cerevisiae deletion strains, locus YPL240C, strain hsp82, active compounds read low",0.973
same,normalized growth,"S. cerevisiae deletion strains, locus YPL241C, strain CIN2, active compounds read low",0.99
same,normalized growth,"S. cerevisiae deletion strains, locus YPL256C, strain CLN2, active compounds read low",0.949
same,normalized growth,"S. cerevisiae deletion strains, locus YPR119W, strain clb2, active compounds read low",0.986
same,normalized growth,"S. cerevisiae deletion strains, locus YPR141C, strain kar3, active compounds read low",1.03
same,normalized growth,"S. cerevisiae deletion strains, locus YPR163C, strain tif3, active compounds read low",1.02
same,normalized growth,"S. cerevisiae deletion strains, locus YPR167C, strain met16, active compounds read low",1.01
same,normalized growth,"S. cerevisiae deletion strains, strain wtn01, active compounds read low",1.01
same,normalized growth,"S. cerevisiae strains, strain wild type, active compounds read low",0.992
